# Test system: Plasmodium falciparum
# Experiment: GSK_TCMDC: Inhibition of Plasmodium falciparum 3D7 in whole red blood cells, using parasite LDH activity as an index of growth. Test compounds present at 2uM
# Type: functional
row,SMILES,Inhibition
1,Cc1ccccc1C1CCN(C2CCC(NC(=O)/C=C/c3cccc(F)c3F)CC2)CC1 (stereo unspecified),89%
2,CCC1CN2CCc3c([nH]c4ccccc34)C2CC1CC1=NCCc2c1[nH]c1ccc(OC)cc21.Cl (stereo unspecified),100%
3,CCC(=O)OC(CCN(CC)CC)(c1ccccc1)c1ccccc1,98%
4,CC[C@H](C)CNC(=O)c1cncc(-c2ccc(CNCCOc3ccccc3)cc2)c1.O=C(O)C(F)(F)F,90%
5,CC(C)CCN1CCC(Oc2ccc(NC(=O)c3cccs3)cc2Cl)CC1.O=C(O)C(F)(F)F,97%
6,Cc1ccc(O)cc1Nc1ccnc2cc(-c3ccccn3)ccc12.Cl [GW440139A],97%
7,CC(C)CNCc1ccc(-c2cccc(CN(CCN(C)C)C(=O)CCC3CCCC3)c2)cc1.O=C(O)C(F)(F)F,100%
8,Oc1c(C(Nc2ccccn2)c2ccco2)cc(Cl)c2cccnc12 (stereo unspecified),87%
9,c1csc(-c2ccc3c(c2)CC(NCc2c[nH]c4cnccc24)C3)c1 (stereo unspecified),100%
10,O=c1c(Br)c(C(F)(F)F)[nH]c2ccc(Oc3ccccc3)cc12,91%
11,CCCCCCCCN1CCN(CCCCCCNc2c3ccccc3nc3ccccc23)CC1.Cl,100%
12,COc1cccc(NC(=O)c2nc(N3CCN(c4ccncc4)CC3)ccc2Cl)c1.O=C(O)C(F)(F)F,97%
13,Cc1cc(NC(=O)Nc2ccc(C#N)cc2)c2ccccc2n1,100%
14,Br.N=C(N)Nc1nc(-c2cc(NC(=O)C(F)(F)F)cc([N+](=O)[O-])c2)cs1,98%
15,c1ccc(COc2ccc(C3CCCCC3)cc2)nc1,99%
16,Cc1cccc(NC(=O)Nc2ccc(I)c(OCCN(C)C)c2)c1C,96%
17,CC1CCCC(NC(=O)CCOc2ccccc2)C1 (stereo unspecified),96%
18,Cc1[nH]c(CNCCCNc2cc(=O)c3ccccc3[nH]2)c(Br)c1Br,91%
19,O=C(Cn1c(=O)oc2ccccc21)N1CCC(n2c(=O)n(CCCN3CCOCC3)c3ccccc32)CC1,99%
20,CC(C)c1ccc(S(=O)(=O)N(c2ccc3c(c2)OCO3)C2CCN(Cc3ccccc3)C2)cc1 (stereo unspecified),100%
21,COc1cc(Nc2ncc3c(C)nc(-c4cc5ccccc5[nH]4)n3n2)cc(OC)c1OC,91%
22,O=CO.O=S1(=O)NCc2ccc(Nc3nccc(Nc4ccc5c(cnn5Cc5ccccc5)c4)n3)cc21,94%
23,CC(C)(CNC(=O)[C@@H]1CCCN(CCOc2ccc(Cl)cc2)C1)c1nc(-c2ccc(Cl)c(O)c2)c(-c2ccncc2)[nH]1.Cl,92%
24,N/C(=N\c1cccc(Cc2ccccc2)n1)NCc1ccccc1,85%
25,Cc1cc(NCCC(=O)NCCOc2ccccc2)nc(NCCc2ccc(F)cc2)n1.O=C(O)C(F)(F)F,97%
26,Cl.N#Cc1ccc(-c2ccc3nc(N4CCCN(C5CCC5)CC4)ccc3c2)cc1,96%

# — ChEMBL document CHEMBL1157539, “Thousands of chemical starting points for antimalarial lead identification” (Nature, 2010)
